According to PubChem BioAssay (EPA / NIEHS):
Results filed as inconclusive are left out. Activity calls are given as the source filed them. How the source made its calls: active means hit-call score of the fitted dose curve at least 0.9, where 1 is the maximum; inconclusive means response in the unintended direction; inactive means score below 0.9.

What was measured:
[1] = target: Cellular tumor antigen p53 (Homo sapiens) (UniProt P04637); test: TOX21_p53_BLA_p2_ratio: Tox21 HCT-116 p53 Agonism Beta-lactamase Assay, Ratio, Phase 2 (AID 2283592)
Cellular tumor antigen p53 (Homo sapiens), sequence (P04637 whole entry, looked up): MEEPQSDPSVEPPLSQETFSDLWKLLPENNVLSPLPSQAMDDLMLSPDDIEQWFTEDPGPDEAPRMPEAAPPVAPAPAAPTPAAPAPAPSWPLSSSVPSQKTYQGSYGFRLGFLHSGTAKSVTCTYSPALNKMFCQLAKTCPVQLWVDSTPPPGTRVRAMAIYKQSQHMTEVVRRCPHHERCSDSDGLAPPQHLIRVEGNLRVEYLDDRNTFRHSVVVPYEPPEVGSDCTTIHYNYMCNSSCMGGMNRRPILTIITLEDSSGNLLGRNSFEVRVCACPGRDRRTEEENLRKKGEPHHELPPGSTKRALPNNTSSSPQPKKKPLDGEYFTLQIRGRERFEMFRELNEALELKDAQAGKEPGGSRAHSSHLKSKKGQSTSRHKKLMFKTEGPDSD
Procedure, shortened: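 Read-out is the blue/green (460/530 nm, 405 nm excitation) ratio after 2 h CCF4-AM loading, fitted as gain versus DMSO. Compounds, pinned at 217-fold dilution from DMSO stocks, stayed 16 h on HCT-116 beta-lactamase reporter cells seeded 5 h earlier.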

[2] = target: Cellular tumor antigen p53 (Homo sapiens) (UniProt P04637); test: TOX21_p53_BLA_p3_ratio: Tox21 HCT-116 p53 Agonism Beta-lactamase Assay, Ratio, Phase 3 (AID 2283596)
Procedure, shortened: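 Cells were seeded at 4000/well, rested 5 h at 37C, then dosed with DMSO compound solutions (217-fold dilution) for 16 h. CCF4-AM substrate was loaded for 2 h at room temperature, and the 460/530 nm emission ratio was fitted for gain of signal versus DMSO.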

[3] = target: Cellular tumor antigen p53 (Homo sapiens) (UniProt P04637); test: TOX21_p53_BLA_p5_ratio: Tox21 HCT-116 p53 Agonism Beta-lactamase Assay, Ratio, Phase 5 (AID 2283599)
Procedure, shortened: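 HCT-116 cells carrying a p53-inducible beta-lactamase reporter were seeded at 4000 cells/well and dosed after 5 h with compound in DMSO (217-fold dilution). After 16 h at 37C, CCF4-AM substrate was added for 2 h, and the 460/530 nm emission ratio was scored as gain-of-signal versus DMSO.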

[4] = target: Cellular tumor antigen p53 (Homo sapiens) (UniProt P04637); test: TOX21_p53_BLA_p4_ratio: Tox21 HCT-116 p53 Agonism Beta-lactamase Assay, Ratio, Phase 4 (AID 2283601)
Procedure, shortened: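 HCT116 cells carrying an inducible beta-lactamase reporter were plated at 4000 cells/well, rested 5 h, then exposed to compounds in DMSO (217-fold dilution) for 16 h at 37C. CCF4-AM substrate was loaded 2 h at room temperature; 460/530 nm emission ratio scored gain-of-signal versus DMSO.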

[5] = TOX21_p53_BLA_p4_viability: Viability Assessment in the Tox21 HCT-116 p53 Agonism Beta-lactamase Assay, Phase 4 (AID 2283597);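 further: hits lower the luminescence signal meaning cytotoxicity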
Procedure, shortened: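 Cytotoxicity as reduced cellular ATP (CellTiter-Glo luminescence, 30 min room temperature), measured in the same wells following the CCF4 FRET p53 reading. Human HCT-116 cells received compounds in DMSO (217-fold dilution) for 16 h.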

[6] = TOX21_p53_BLA_p5_viability: Viability Assessment in the Tox21 HCT-116 p53 Agonism Beta-lactamase Assay, Phase 5 (AID 2283600)
Procedure, shortened: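 Viability came from CellTiter-Glo ATP luminescence, read after 30 min at room temperature. Before this, HCT-116 p53-bla cells (4000/well) had 16 hours of compound exposure at 37C, with DMSO stocks diluted 217-fold on transfer.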

[7] = target: Thyroid hormone receptor alpha (Rattus norvegicus) + Thyroid hormone receptor beta (Rattus norvegicus) (UniProt P18113+P63059); test: TOX21_TR_LUC_GH3_Antagonist_Followup: Tox21 GH3 Thyroid Hormone Receptor Antagonism Luciferase Follow-Up Assay (AID 2283942)
Procedure, shortened: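 In a GH3 luciferase reporter line, test chemicals spanning 92 uM to 5nM final are co-incubated 24 h with 1.0 nM T3. Activity is expressed as relative luminescence units and analysed relative to DMSO.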

THRB (gene 7068) [8] = target: THRB (gene 7068) (UniProt P10828); test: TOX21_TRB_BLA_Antagonist_Followup_ratio: Tox21 Thyroid Hormone Receptor beta Antagonism Beta-lactamase (BLA) Follow-Up Assay, Ratio (AID 2283958)
THRB (gene 7068), sequence (P10828 whole entry, looked up, the tested form may be a part): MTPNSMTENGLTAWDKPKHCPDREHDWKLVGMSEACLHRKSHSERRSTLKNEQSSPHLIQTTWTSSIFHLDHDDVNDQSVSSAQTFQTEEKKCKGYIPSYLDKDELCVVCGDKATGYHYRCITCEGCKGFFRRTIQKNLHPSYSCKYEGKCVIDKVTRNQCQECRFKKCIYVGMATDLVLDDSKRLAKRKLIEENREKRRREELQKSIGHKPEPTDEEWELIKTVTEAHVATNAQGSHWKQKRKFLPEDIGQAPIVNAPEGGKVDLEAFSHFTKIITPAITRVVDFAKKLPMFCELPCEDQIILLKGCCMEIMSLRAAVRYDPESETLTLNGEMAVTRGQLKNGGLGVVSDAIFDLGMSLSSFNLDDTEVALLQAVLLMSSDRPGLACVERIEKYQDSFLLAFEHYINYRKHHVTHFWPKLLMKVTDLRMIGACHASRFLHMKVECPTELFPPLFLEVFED
Procedure, shortened: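 Using charcoal-stripped 2% FBS medium, human TRβ-LBD/GAL4 reporter HEK293T cells received test compounds for 18 h. The endpoint is the cleaved-to-uncleaved substrate ratio (460/530 nm).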

THRB (gene 7068) [9] = target: THRB (gene 7068) (UniProt P10828); test: TOX21_TRB_COA_Antagonist_Followup_ratio: Tox21 Thyroid Hormone Receptor beta Antagonism through Coactivator Recruitment Follow-Up Assay, Ratio (AID 2283967)
Procedure, shortened: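 Coactivator (SRC-2) recruitment to purified GST-TRβ ligand-binding domain is monitored by terbium-to-fluorescein energy transfer, emission ratio 520:495 nm. DMSO wells define 0% and T3 wells 100% activity.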

[10] = target: Retinoic acid receptor RXR-alpha (Homo sapiens) (UniProt P19793); test: TOX21_TR_RXR_BLA_Antagonist_Followup_ratio: Tox21 Thyroid Hormone Receptor beta Retinoid X Receptor alpha (RXRa) Antagonism Beta-lactamase (BLA) Follow-Up Assay, Ratio (AID 2283972)
Retinoic acid receptor RXR-alpha (Homo sapiens), sequence (P19793 whole entry, looked up): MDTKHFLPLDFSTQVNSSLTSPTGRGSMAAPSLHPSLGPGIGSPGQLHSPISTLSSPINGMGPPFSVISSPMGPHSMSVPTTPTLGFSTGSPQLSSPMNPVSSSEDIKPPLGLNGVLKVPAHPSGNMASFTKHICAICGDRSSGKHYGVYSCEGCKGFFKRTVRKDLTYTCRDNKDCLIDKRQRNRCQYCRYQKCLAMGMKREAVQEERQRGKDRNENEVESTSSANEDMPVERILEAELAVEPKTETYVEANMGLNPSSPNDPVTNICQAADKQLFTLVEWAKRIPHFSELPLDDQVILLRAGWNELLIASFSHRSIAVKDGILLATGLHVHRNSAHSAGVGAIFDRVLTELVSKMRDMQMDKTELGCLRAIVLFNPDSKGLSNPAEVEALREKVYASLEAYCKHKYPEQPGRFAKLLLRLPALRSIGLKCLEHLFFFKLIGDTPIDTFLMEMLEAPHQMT
Procedure, shortened: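 After 5 h attachment at 37C, HEK293T RXRa-bla cells (2,500/well, 2% charcoal-stripped FBS, no phenol red) received compounds at 11 concentrations in triplicate for 16 h. Beta-lactamase read as 460:530 nm ratio after 2 h RT substrate loading.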

Measured: outcome

Nc1ncnc2c1ncn2[C@@H]1O[C@H](COP(=O)(O)O)[C@@H](O)[C@H]1O
inactive: [1] | [2] | [3] | [4]

Cc1ccnc2c1NC(=O)c1cccnc1N2C1CC1
inactive: [1] | [2] | [3] | [4]

NC(=O)Cc1cccc(C(=O)c2ccccc2)c1N
inactive: [1] | [2] | [4]

O=Cc1ccc(F)c(Br)c1
inactive: [1] | [2] | [3] | [4]

O=C(N=NC(=O)OCc1ccccc1)OCc1ccccc1
inactive: [1] | [2] | [3] | [4]

C[Se]CC[C@H](N)C(=O)O
inactive: [1] | [5] | [3] | [6] | [4]

CC(=O)NC(=O)c1ccccc1O
inactive: [1] | [5] | [3] | [6] | [4]

COc1ccc(C=NNC(=O)c2ccncc2)c(C(=O)O)c1OC
inactive: [1] | [5] | [3] | [6] | [4]

CCOC(=O)[C@H](CCc1ccccc1)N[C@@H](C)C(=O)N1CC2(C[C@H]1C(=O)O)SCCS2
inactive: [1] | [5] | [3] | [4]

COc1cc(S(C)=O)ccc1-c1nc2ncccc2[nH]1 (stereo not given)
inactive: [1] | [5] | [3] | [6] | [4]

O=C1OC(OC(=O)c2cccnc2Nc2cccc(C(F)(F)F)c2)c2ccccc21 (stereo not given)
not listed: [3] | [5] | [6]
inactive: all other assays above

CCN1CCc2nc(N)oc2CC1
inactive: [1] | [5] | [3] | [6]

C=CCc1ccccc1OCC(O)CNC(C)C (stereo not given)
inactive: [1] | [2] | [4]

CCc1ccc(CC)cc1
inactive: [1] | [5] | [3] | [6]

Brc1ccc(-c2ccccc2)cc1
inactive: [1] | [2] | [4]

c1ccc2nccnc2c1
inactive: [1] | [5] | [3] | [6] | [4]

CN1CC(=O)N=C1N
inactive: [1] | [5] | [3]

COc1ccc(CN(CCN(C)C)c2ncccn2)cc1
inactive: [1] | [2] | [4]

CCCn1cc[n+](C)c1C
inactive: [1] | [5]

CO/N=C(\C(=O)N[C@@H]1C(=O)N2C(C(=O)O)=C(C[N+]3(C)CCCC3)CS[C@H]12)c1csc(N)n1
inactive: [1] | [2] | [4]
